aSyn 5UTR act = Activators via SNCA 5'UTR binding, MLPCN; activity score, % (tested at 7.5 µM), hits read low; actives 7.1% (n = 300,000); AID 1814; alpha-synuclein 5'UTR reporter, activators screen; in the data active = activity score below about -60%
The depositor's hits bear a star. The list is a sample of the results.

SMILES	aSyn 5UTR act
O=C(Nc1cc(Cl)cc(Cl)c1)c1cccc(OC(F)F)c1	-98*
O=[N+]([O-])c1ccc(NNC(=S)Nc2ccccc2)cc1	-122*
Cc1cccc(Cc2nnc(CCC(=O)N(CC3CC3)CC3CCCO3)o2)c1 (stereo not given)	-112*
CCCn1c(Sc2nnnn2-c2ccccc2)n[nH]c1=O	-98*
CC(=O)Nc1ccccc1/C=C/c1ccc2c(C)ccc(O)c2n1	-64*
COc1cc(/C=N/Nc2nncc3ccccc23)cc(OC)c1OC	-108*
O=C(c1ccc(F)cc1)c1ccc(N2CCCCC2)cc1	-145*
CCCCc1ccc(NC(=S)Nc2ccc(Cl)c(S(=O)(=O)N(C)C)c2)cc1	-68*
Nc1ccccc1C(=O)Nc1nccs1	-103*
CC1=CC(C)(C)N=C(Nc2ccc(C)cc2)S1	-169*
CCOC(=O)c1cc(C(=O)Nc2cccc(C)c2)nn1C	-121*
O=C(NCC1CCCO1)c1ccc2nc(N3CCCCC3)sc2c1 (stereo not given)	-194*
COc1ccc(-c2nnc3sc(C4CCCCC4)nn23)cc1OC	65
c1ccc(Oc2cc(-c3ccccc3)ncn2)cc1	-124*
COc1ccc(Nc2cc(C)c3ccc(O)cc3n2)cc1	-138*
CSc1cccc(NC(=O)c2cnccn2)c1	-69*
CC(=NC1CCCC1)c1c(C)[nH]n(-c2nc3ccccc3s2)c1=O	94
Cc1[nH]n(C(N)=S)c(=O)c1N=Nc1ccc2ccccc2c1	-147*
CCOc1ccc(C(=O)NC(=S)Nc2cccc(S(=O)(=O)NC3=NCCC3)c2)cc1	111
COc1ccc(-c2coc3cc(O)ccc3c2=O)cc1O	-90*
Cc1c(C(=O)N(CCO)Cc2ccccc2)oc2c(F)cccc12	-112*
C(=C\c1ccco1)/c1nc2ccccc2[nH]1	-141*
Cc1ccc(N/N=C/c2ccc3c(c2)OCCO3)cc1Cl	-87*
COc1cc(/C=N\n2nnnc2N)ccc1OCc1ccc(F)cc1	-65*
CN(C)C(=O)N1CCN(c2nc(-c3ccccc3)cs2)CC1	-192*
SMILES	aSyn 5UTR act
O=C(/C(C=Nc1ccc(Br)cc1)=C(/O)c1ccco1)C(F)(F)F	-175*
Cc1[nH]c2ccccc2c1/C=C/c1nc2ccccc2c(=O)[nH]1	-98*
N#C/C(=C(/O)c1cc2ccccc2o1)c1nc2ccccc2s1	-120*
O=C(Nc1nnc(C2CC2)o1)c1ccc(S(=O)(=O)N2CCCc3ccccc32)cc1	63
COc1ccc(-c2ccc3c(N)c(C(=O)c4cccc(OC)c4)sc3n2)cc1	-71*
CCOc1ccc(NC(=O)Nc2ccccc2SC)cc1	-142*
Cc1ccc(C(=O)CSc2nsc(C)c2C#N)cc1	-149*
CC(=O)N1CCc2c(sc(NC(=O)C3COc4ccccc4O3)c2C(N)=O)C1 (stereo not given)	-74*
CCCCOc1ccc(-c2[nH]ncc2C=O)cc1	-82*
O=[N+]([O-])c1ccc2nc(-c3ccc(Cl)cc3)[nH]c2c1	-221*
CCOC(=O)Cc1cc(-c2ccc(OC)cc2)nc2ccc3ccccc3c12	-117*
O=C1C(c2cc(=O)c3ccccc3[nH]2)=C(O)c2ccccc21	-118*
O=C1c2ccccc2C(=O)c2c1ncn2-c1ccccc1	70
COC(=O)/C(C#N)=C1/C=Cc2ccccc2N1	-99*
O=c1c2[nH]c3ccc(F)cc3c2ncn1CCC1=CCCCC1	-121*
Cc1c(Cl)cccc1N=c1c([N+](=O)[O-])nn(-c2ccccc2)n1O	-141*
CC(C)(C)c1ccc(C(=O)Nc2ccc([N+](=O)[O-])cn2)cc1	-72*
COc1ccc(NC(=O)C#Cc2ccccc2)cc1OC	-212*
CCCCCCCn1ccc(=N)cc1	56
Cc1csc2ncc(C(=O)Nc3ccc4c(c3)OCCO4)c(=O)n12	-169*
O=C(CN1CC(=O)Oc2ccccc21)NCc1ccco1	-97*
CN(C)c1ccc(CC(=O)c2nc3ccccc3s2)cc1	-125*
COC(=O)c1ccc2c(=O)n3c(nc2c1)SCC(c1ccccc1)=N3	-112*
Cc1ccc(C(=O)NC2CCC(C)CC2)s1 (stereo not given)	-92*
COc1ccc(OCC(=O)c2c[nH]c3ccccc23)cc1	-90*
SMILES	aSyn 5UTR act
Cc1ccc(N/C(=C\C(=O)c2ccccc2)C(=O)O)cc1	-158*
O=C(/C=C/c1ccccc1Cl)NCCc1ccccc1	-176*
COc1ccc(-n2c(SCC(=O)Nc3ccc(Br)cc3)nc(O)cc2=O)cc1	-119*
CCOC(=O)N/N=C/C=C/c1ccccc1[N+](=O)[O-]	-75*
COc1cccc(NC(=O)C2=COCCO2)c1	-64*
CCCCc1nc2cc(C(=O)N3CCCCC3C(=O)OC)ccc2o1 (stereo not given)	-98*
Cc1ccnc(NC(=O)CCCc2ccccc2)c1	-182*
O=C(N/N=C/c1ccccc1F)NC1CCCCC1	-130*
O=C(CNC(=S)NC(=O)c1cccs1)c1ccccc1	-74*
Cc1ccc(-n2nc3c(=O)n(CCCC(=O)NCc4ccc(Cl)cc4)nc(C)c3c2C)cc1	62
CC(=O)Nc1ccc2nc(C3CC3)n(Cc3ccc(Cl)cc3)c(=O)c2c1	-165*
O=C(NCc1csc(-c2cccs2)n1)c1ccsc1	-112*
Cc1csc(NC(=O)Cc2c[nH]c3ccccc23)n1	-95*
COC(=O)c1sccc1N/N=C/c1ccc(OC)c(OC)c1OC	-140*
Clc1ccsc1-c1csc(-c2cccnc2)n1	-85*
COc1ccc(/C(N)=N/OC(=O)c2ccco2)cc1OC	-142*
CCn1c(=O)c(C(=O)Nc2ccsc2C(=O)OC)c(O)c2ccccc21	-65*
CCCC1c2ccc(C)n2CCN1C(=O)Nc1ccccc1Cl (stereo not given)	-120*
O=C(NCc1ccco1)c1cc2cc3ccc(Cl)cc3nc2o1	-62*
Cc1ccc(-c2csc(N/N=C/c3ccco3)n2)cc1	-232*
Cc1nc2cc(N3CCCCC3)c(NC(=O)c3ccncc3)cc2c(=O)n1Cc1ccc(Cl)cc1	62
O=C(NC(=S)Nc1ccc2c(c1)OCCO2)c1cccc(Br)c1	-302*
COc1ccc(C(=O)NNC(=O)c2ccccn2)cc1	79
CN(C(=O)c1ccco1)c1nnc(-c2ccc(F)cc2)s1	-200*
O=C(Nc1nc2ccsc2c(=O)s1)c1ccco1	-130*
SMILES	aSyn 5UTR act
CCCC(=O)NC(c1ccccc1OC)c1ccc2cccnc2c1O (stereo not given)	124
c1ccn2cc(-c3ccc4c(c3)OCCO4)nc2c1	98
CCOc1ccc(OCc2ccc(C(=O)Nc3cccnc3)o2)cc1	-81*
CC(=O)c1ccc(OCc2cc(C(=O)NC3CCCCC3)no2)cc1	-81*
Cc1cccc(Nc2nc(-c3sc(C)nc3C)cs2)c1	-149*
CC(C)C(=O)Nc1nc(-c2ccccc2)ns1	-182*
Cn1c(C(=O)NCc2cccs2)cc2oc3ccccc3c21	-261*
CCCCNC(=O)CCC(=O)Nc1ccc2nc(N3CCCCC3)cc(C)c2c1	-141*
COc1cccc(-c2nnc(Nc3nc4c(F)cccc4s3)o2)c1	-145*
CCc1ccc(C2=NN(S(C)(=O)=O)C(c3cccs3)C2)cc1 (stereo not given)	-92*
COc1ccc2[nH]c(C(=O)N/N=C/c3ccccc3OC)cc2c1	-119*
C/C(=N\OC(=O)c1ccc(Cl)cc1)c1sc(-c2ccccc2)nc1C	-124*
c1ccc(CCNc2nc3ccccc3s2)cc1	-81*

Source: PubChem BioAssay
